# Laboratory results published in publication PMC7862700, “An all-to-all approach to the identification of sequence-specific readers for epigenetic DNA modifications on cytosine”.
# Legend:
# Test in all cases: DAPPL (digital affinity profiling via proximity ligation, sequencing); 10 mM Tris-HCl pH 7.5, 50 mM NaCl, 1 mM DTT, 4% glycerol, room temperature, 30 min; GST-TFs on glutathione beads, 16-mer random dsDNA library, 0.1% formaldehyde crosslink after washing; high values mean tight binding
# [1] = target: T1, ELK1 (Homo sapiens, UniProt P19419 1-428); settings: protein: recombinant; tags: N-terminal GST; dsDNA, one strand shown
# T1 sequence: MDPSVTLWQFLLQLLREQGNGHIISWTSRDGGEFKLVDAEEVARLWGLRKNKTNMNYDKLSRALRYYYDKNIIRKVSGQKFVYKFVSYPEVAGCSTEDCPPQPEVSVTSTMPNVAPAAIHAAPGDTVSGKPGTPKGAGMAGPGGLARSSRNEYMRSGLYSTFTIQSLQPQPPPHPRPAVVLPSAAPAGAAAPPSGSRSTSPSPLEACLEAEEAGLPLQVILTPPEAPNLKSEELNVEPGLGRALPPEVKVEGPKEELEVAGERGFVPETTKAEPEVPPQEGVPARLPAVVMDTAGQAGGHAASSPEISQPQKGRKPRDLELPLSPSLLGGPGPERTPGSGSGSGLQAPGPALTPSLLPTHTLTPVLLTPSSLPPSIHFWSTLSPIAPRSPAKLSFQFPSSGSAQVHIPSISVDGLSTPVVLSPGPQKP
# Summary of the method: (§1)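 Yeast served to express human transcription factors as GST fusions, which were then captured on glutathione beads and labelled with DNA barcodes. Pooled with a tag-only sample, they were incubated with 200 nmole of a 16-mer random double-stranded DNA library for 30 min at room temperature in Tris/NaCl/DTT/glycerol buffer, washed, crosslinked with 0.1% formaldehyde, ligated by proximity, amplified by PCR and sequenced. Dividing each hexamer's read frequency for a factor by its frequency for the tag-only sample gives the binding signal.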
# [2] = target: T2, GABPA (Homo sapiens, UniProt Q06546 1-454); settings: protein: recombinant; tags: N-terminal GST; dsDNA, one strand shown
# T2 sequence: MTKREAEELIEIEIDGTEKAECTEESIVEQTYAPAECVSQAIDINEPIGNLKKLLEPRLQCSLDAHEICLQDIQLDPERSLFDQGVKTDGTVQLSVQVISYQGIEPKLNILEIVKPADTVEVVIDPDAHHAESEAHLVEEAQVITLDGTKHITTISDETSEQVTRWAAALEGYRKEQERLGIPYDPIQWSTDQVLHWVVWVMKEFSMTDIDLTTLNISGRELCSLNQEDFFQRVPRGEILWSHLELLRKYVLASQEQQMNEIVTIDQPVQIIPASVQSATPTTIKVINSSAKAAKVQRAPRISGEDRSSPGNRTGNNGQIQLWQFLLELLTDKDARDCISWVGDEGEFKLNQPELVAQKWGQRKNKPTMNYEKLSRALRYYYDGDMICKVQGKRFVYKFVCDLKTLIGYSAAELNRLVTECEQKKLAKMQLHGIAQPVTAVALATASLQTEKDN
# Summary of the method: as §1
# [3] = target: T3, ERG (Homo sapiens, UniProt P11308 1-479); settings: protein: recombinant; tags: N-terminal GST; dsDNA, one strand shown
# T3 sequence: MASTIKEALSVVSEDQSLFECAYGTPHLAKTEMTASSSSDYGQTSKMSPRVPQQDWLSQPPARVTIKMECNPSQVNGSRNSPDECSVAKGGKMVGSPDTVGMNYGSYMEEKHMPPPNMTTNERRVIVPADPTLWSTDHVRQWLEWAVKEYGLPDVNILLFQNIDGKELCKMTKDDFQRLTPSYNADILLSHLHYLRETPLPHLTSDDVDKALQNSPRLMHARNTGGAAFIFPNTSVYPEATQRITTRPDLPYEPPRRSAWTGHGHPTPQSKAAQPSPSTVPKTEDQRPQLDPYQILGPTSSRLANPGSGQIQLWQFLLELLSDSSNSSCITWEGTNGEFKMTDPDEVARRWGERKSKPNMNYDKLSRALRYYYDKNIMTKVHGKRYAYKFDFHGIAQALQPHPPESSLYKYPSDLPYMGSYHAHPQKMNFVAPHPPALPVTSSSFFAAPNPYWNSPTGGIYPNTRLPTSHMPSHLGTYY
# Summary of the method: as §1
# [4] = target: ELF1 (Homo sapiens, UniProt P32519 1-619); settings: protein: recombinant; tags: N-terminal GST; dsDNA, one strand shown
# Sequence of ELF1 (P32519 whole entry): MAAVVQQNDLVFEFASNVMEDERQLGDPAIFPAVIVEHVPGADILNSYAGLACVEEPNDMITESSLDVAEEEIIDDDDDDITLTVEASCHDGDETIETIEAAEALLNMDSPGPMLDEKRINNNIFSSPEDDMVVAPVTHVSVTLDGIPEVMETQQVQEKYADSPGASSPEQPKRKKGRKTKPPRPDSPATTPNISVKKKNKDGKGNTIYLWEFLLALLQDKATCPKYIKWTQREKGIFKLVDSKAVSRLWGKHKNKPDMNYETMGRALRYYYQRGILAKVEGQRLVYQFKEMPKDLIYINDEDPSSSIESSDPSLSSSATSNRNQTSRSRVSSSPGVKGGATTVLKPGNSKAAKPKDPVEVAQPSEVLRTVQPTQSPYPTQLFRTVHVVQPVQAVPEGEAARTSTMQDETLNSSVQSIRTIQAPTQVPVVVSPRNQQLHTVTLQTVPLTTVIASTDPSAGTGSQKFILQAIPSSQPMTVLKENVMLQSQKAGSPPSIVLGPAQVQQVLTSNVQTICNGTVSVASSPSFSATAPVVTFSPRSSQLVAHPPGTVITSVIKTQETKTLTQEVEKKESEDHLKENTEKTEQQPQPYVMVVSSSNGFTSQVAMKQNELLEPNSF
# Summary of the method: as §1
# [5] = target: SPI1 (Homo sapiens, UniProt P17947 1-270); settings: protein: recombinant; tags: N-terminal GST; dsDNA, one strand shown
# Summary of the method: as §1
# [6] = target: SPIB (Homo sapiens, UniProt Q01892 1-262); settings: protein: recombinant; tags: N-terminal GST; dsDNA, one strand shown
# Sequence of SPIB (Q01892 whole entry): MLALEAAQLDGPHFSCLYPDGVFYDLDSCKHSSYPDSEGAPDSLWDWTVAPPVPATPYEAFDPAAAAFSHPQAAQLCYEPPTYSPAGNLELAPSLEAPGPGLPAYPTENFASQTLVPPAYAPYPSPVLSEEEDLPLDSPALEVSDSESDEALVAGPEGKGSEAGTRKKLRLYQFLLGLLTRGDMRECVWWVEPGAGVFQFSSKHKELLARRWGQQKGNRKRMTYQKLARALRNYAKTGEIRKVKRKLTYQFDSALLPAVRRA
# Summary of the method: as §1
# [7] = target: HSF1 (Homo sapiens, UniProt Q00613 1-529); settings: protein: recombinant; tags: N-terminal GST; chain copies: 3; dsDNA, one strand shown
# Sequence of HSF1 (Q00613 whole entry): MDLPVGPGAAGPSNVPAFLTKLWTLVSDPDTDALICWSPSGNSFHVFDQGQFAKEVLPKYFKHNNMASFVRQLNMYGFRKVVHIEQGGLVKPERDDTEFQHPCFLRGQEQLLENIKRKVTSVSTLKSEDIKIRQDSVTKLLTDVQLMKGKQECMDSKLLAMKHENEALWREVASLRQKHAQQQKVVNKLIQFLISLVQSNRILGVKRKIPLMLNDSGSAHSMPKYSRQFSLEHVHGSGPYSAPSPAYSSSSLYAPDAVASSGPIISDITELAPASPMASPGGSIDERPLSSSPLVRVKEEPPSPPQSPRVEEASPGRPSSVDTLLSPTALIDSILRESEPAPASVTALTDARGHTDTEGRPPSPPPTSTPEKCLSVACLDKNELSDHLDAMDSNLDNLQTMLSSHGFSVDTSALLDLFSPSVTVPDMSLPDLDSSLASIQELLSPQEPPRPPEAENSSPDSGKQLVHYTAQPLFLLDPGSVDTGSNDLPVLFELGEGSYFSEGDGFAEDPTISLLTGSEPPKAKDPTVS
# Summary of the method: as §1
# [8] = target: T4, SPIC (Homo sapiens, UniProt Q8N5J4 1-248); settings: protein: recombinant; tags: N-terminal GST; dsDNA, one strand shown
# T4 sequence: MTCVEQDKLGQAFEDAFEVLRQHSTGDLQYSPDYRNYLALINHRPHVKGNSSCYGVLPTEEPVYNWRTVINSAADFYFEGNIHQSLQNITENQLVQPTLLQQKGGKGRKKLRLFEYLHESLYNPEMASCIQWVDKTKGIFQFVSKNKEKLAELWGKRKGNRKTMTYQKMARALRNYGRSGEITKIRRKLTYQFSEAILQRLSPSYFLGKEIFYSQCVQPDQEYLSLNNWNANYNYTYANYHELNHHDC
# Summary of the method: as §1
# [9] = target: T5, ELK4 (Homo sapiens, UniProt P28324-2 1-405); settings: protein: recombinant; tags: N-terminal GST; dsDNA, one strand shown
# T5 sequence: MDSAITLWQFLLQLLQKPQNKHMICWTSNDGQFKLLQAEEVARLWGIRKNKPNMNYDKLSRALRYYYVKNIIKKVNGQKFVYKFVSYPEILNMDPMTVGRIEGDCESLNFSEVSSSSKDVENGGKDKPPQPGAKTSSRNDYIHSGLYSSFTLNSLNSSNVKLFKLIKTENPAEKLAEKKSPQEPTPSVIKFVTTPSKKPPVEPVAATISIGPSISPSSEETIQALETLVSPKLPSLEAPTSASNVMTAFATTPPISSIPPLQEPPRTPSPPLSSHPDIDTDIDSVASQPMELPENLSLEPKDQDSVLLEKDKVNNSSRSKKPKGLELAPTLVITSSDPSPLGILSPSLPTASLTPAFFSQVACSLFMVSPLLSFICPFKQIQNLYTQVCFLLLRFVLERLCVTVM
# Summary of the method: as §1
# [10] = target: T6, ETV3L (Homo sapiens, UniProt Q6ZN32 1-361); settings: protein: recombinant; tags: N-terminal GST; dsDNA, one strand shown
# T6 sequence: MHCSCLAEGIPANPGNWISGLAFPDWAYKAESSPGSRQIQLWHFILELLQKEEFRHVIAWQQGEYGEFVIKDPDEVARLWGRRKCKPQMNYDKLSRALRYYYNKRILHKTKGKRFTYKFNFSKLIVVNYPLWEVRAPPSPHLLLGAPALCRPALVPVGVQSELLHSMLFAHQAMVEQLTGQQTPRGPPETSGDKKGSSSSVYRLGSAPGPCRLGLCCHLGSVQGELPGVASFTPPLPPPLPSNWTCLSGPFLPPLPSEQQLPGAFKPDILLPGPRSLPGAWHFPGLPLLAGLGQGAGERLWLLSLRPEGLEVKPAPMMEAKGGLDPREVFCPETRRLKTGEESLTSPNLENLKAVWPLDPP
# Summary of the method: as §1
# [11] = target: T7, ETS2 (Homo sapiens, UniProt P15036 1-469); settings: protein: recombinant; tags: N-terminal GST; dsDNA, one strand shown
# T7 sequence: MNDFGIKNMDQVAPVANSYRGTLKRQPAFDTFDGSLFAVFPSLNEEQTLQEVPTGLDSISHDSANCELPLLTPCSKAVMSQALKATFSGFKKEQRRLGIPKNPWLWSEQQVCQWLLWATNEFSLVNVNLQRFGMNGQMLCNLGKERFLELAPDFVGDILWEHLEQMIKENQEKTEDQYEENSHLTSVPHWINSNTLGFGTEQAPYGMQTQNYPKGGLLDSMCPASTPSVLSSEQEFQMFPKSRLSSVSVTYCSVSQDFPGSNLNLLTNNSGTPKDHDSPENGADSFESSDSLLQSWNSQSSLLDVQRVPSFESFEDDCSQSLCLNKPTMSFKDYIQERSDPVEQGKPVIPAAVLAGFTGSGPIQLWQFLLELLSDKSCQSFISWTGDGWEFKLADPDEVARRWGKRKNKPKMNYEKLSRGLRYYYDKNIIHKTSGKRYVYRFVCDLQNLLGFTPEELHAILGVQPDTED
# Summary of the method: as §1
# [12] = target: T8, ETV7 (Homo sapiens, UniProt Q9Y603 1-341); settings: protein: recombinant; tags: N-terminal GST; dsDNA, one strand shown
# T8 sequence: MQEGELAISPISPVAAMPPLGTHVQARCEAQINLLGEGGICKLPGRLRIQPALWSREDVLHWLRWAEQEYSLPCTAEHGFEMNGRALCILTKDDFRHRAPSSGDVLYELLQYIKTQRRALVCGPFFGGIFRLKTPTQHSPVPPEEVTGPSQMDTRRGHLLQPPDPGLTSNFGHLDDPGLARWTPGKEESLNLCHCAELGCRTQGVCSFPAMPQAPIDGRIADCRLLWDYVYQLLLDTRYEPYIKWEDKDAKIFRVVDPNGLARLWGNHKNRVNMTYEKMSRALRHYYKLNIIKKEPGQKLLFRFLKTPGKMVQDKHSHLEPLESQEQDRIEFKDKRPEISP
# Summary of the method: as §1
# [13] = target: ETV6 (Homo sapiens, UniProt P41212 1-452); settings: protein: recombinant; tags: N-terminal GST; dsDNA, one strand shown
# Sequence of ETV6 (P41212 whole entry): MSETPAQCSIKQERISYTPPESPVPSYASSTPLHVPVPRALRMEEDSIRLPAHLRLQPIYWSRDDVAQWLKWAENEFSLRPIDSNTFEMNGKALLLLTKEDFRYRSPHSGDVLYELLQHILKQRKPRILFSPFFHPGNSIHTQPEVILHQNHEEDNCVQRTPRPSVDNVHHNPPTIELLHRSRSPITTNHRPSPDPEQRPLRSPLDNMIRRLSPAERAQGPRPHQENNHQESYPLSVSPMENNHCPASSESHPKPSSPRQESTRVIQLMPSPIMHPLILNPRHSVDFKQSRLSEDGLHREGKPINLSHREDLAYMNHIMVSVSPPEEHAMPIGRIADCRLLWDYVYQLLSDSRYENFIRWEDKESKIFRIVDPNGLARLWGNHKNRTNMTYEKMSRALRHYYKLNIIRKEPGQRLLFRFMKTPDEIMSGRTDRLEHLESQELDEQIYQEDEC
# Summary of the method: as §1
sequence,measurement,setting,value
CACTAG,binding signal,[1],"1.04 fold enrichment (6-mer frequency, TF over GST control)"
same,binding signal,[2],"1.02 fold enrichment (6-mer frequency, TF over GST control)"
same,binding signal,[3],"1.04 fold enrichment (6-mer frequency, TF over GST control)"
same,binding signal,[4],"1.09 fold enrichment (6-mer frequency, TF over GST control)"
same,binding signal,[5],"1.06 fold enrichment (6-mer frequency, TF over GST control)"
same,binding signal,[6],"1 fold enrichment (6-mer frequency, TF over GST control)"
same,binding signal,[7],"1.24 fold enrichment (6-mer frequency, TF over GST control)"
same,binding signal,[8],"1.05 fold enrichment (6-mer frequency, TF over GST control)"
same,binding signal,[9],"1.06 fold enrichment (6-mer frequency, TF over GST control)"
same,binding signal,[10],"1.03 fold enrichment (6-mer frequency, TF over GST control)"
same,binding signal,[11],"1.01 fold enrichment (6-mer frequency, TF over GST control)"
same,binding signal,[12],"1.01 fold enrichment (6-mer frequency, TF over GST control)"
same,binding signal,[13],"1.01 fold enrichment (6-mer frequency, TF over GST control)"
